Screening results (PubChem BioAssay)
RORgamma inh: blocks mouse ROR gamma transcriptional activity. P51450. Drosophila S2 Gal4-RORgamma UAS-luciferase reporter, 20 h. Potency, µM (titrated, usually from 53.6 µM), for the others: top-dose activity change, negative = inhibition, usual class: inhibitors. 310,000 tested, 5.4% active; further: potency means the concentration at half of the fitted maximal effect; on the % scale 0 is the no-effect control and ±100 the full control effect; nearly all actives have a fitted effect of over 60% in size
Target sequence (P51450 whole entry, looked up, the tested form may be a part): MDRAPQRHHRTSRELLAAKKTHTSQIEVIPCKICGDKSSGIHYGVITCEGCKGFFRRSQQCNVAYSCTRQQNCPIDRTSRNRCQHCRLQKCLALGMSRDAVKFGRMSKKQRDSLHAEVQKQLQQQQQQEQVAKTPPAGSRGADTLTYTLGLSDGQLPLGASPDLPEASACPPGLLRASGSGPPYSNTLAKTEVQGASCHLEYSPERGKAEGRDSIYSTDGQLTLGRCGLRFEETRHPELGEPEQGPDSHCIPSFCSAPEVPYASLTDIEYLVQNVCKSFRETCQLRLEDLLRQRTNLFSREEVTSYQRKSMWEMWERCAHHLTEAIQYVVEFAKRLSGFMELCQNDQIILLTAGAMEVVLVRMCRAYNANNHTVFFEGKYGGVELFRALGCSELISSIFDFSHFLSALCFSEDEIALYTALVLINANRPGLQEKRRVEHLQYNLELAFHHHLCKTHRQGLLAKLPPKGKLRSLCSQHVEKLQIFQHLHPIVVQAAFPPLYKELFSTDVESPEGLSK
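Drosophila S2 cells stably expressing Gal4-DBD/mouse RORγ fusion under metallothionein promoter plus UAS-luciferase; compound 1 h, then 700 uM CuSO4 induction for 20 h at ambient temperature; inhibition read as reduced luminescence.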
IL-1B inflam inh: blocks inflammasome-driven IL-1 beta release; AID 743279; 360,000 tested, 4.7% active; activity change, % at 57.5 µM; THP-1 LPS/ATP IL-1B secretion, AlphaLISA, 16 h; hits give low values; in the data active means activity change below about -50%; inconclusive means mostly about -30% to -49%; further: on the % scale 0 is the no-effect control and ±100 the full control effect
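THP-1 cells pretreated 1 hr with compounds (up to 57.5 uM final), then stimulated with LPS (250 ng/mL final) plus ATP (1.25 mM final); secreted IL-1B measured by AlphaLISA after 16 hr, decreased signal indicating inhibition.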
MCF10A rerep: DNA re-replication induction in MCF 10a cells | MCF 10A DNA re-replication, Hoechst nuclear intensity, 48 h | Potency, µM (highest dose often 46.1 µM), for inactives: at the highest dose activity, positive = re-replication, most hits filed as activators | 350,000 tested, 2.9% active | AID 624296; further: potency means the concentration at half of the fitted maximal effect; % of control where 0% means no effect; nearly all actives have a fitted effect of over 50% in size
VP16 counter: Gal4-VP16 reporter inhibition counter-screen | Drosophila S2 Gal4-VP16 UAS-luciferase, luminescence, 20 h | Potency, µM (top dose mostly 53.6 µM), for the others: at the top dose activity, negative = inhibition, most hits filed as inhibitors | 310,000 tested, 3.5% active | AID 2546;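 further: Gal4-VP16 expression switched on by copper sulfate through the metallothionein promoter; potency means the concentration at half of the fitted maximal effect; on the % scale 0 is the no-effect control and ±100 the full control effect; nearly all actives have a fitted effect of over 50% in size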
SW480 rereplic: induces DNA re-replication in SW480 colon adenocarcinoma cells. SW480 DNA re-replication, Hoechst DNA content imaging, 48 h. Potency, µM (series often up to 46.1 µM), for the others: top-dose re-replication activation, actives largely listed as activators. 340,000 tested, 1.8% active. AID 624297; further: potency means the concentration at half of the fitted maximal effect; % of control where 0% means no effect; nearly all actives have a fitted effect of over 55% in size
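Hoechst fluorescence of nuclei (405 nm excitation, 500-530 nm emission) measured by plate-scanning imager after 48 hr compound exposure at 37 C; re-replication scored as increased number of nuclei with elevated intensity.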
Starred values were filed as active, the others as inactive; ? = inconclusive; / = no result shown; [ ] = remark or other dose. Shown are actives, neighbours in structure and some others; about 11% of the full set was active somewhere. Unless noted, the call rests on the fitted dose curve; in most records, active means well fitted curve in the direction sought with a large enough effect; inconclusive means small, poorly fitted or top-dose-only effect, or another doubt; inactive means no such curve, though single readings can be large; an effect the other way counts as inactive or inconclusive.

SMILES	RORgamma inh	IL-1B inflam inh	MCF10A rerep	VP16 counter	SW480 rereplic
CCN(CC)S(=O)(=O)c1ccc(C(=O)Nc2cc(S(=O)(=O)N3CCOCC3)ccc2N2CCN(C)CC2)cc1	/	-29	8%	/	-12%
CCN(CC)CCn1c(SCC(=O)Nc2cccc(OC)c2)nc2c(sc3ccccc32)c1=O	8%	-79*	?	?	14%
Cc1cc(C)nc(NC2=NCCN2C(=O)NC2CCCCC2)n1	-28%	16	1%	12%	0%
COc1cccc(NC(=O)CN(C)C(=O)c2cc(-c3ccccc3)nn2-c2ccccc2)c1	/	?	0%	/	-7%
CC1=CC2C(CC1=O)C(C)=CCC2C(C)C (centres undefined)	-2%	/	/	3%	/
O=C(CN1CCCCC1)Nc1cccc(Oc2ccccc2)c1	25%	?	1%	-1%	14%
COc1ccc(CNc2ncnc3ccc(-c4ccccc4OC)cc23)c(OC)c1	-5%	/	/	-10%	/
CC(C)(C)OC(=O)N1CCN(c2ccc(NC(=O)c3ccco3)cc2)CC1	7%	-2	5%	-5%	-13%
COc1cccc(-c2c(C(=O)N/N=C/c3cccnc3)nnn2-c2nonc2N)c1	17%	-21	4%	3%	-2%
CCN(CC)CCn1c(SCC(=O)NCc2ccco2)nc2c(sc3ccccc32)c1=O	-38%	-19	8%	2%	1%
Clc1ccc(NNc2ccnc3cc(Cl)ccc23)cc1	-30%	-30	?	-1%	-3%
Cc1ccc(S(=O)(=O)NC(CC(=O)OCc2ccccc2)C(=O)OCc2ccccc2)cc1 (centres undefined)	/	15	/	/	/
COC(=O)c1c(C)[nH]c(C(=O)OCC(=O)c2ccc(C)s2)c1C	/	-72*	20%	/	3%
C=C1C(=O)O[C@@H]2[C@H]3O[C@]3(C)CCC=C(C)CC[C@@H]12	7.1µM*	/	/	?	/
Cc1[nH]c(=S)[nH]c(=O)c1CCOc1ccccc1	-20%	2	22%	4%	16%
CC(=O)N(C)c1ccc(N=Nc2c(C)[nH]n(C(N)=S)c2=O)cc1	0.35µM*	-26	0%	3.2µM*	-1%
CC(=O)C1=CCC(c2ccco2)N(S(=O)(=O)c2ccc(C)cc2)C1 (centres undefined)	/	13	/	/	/
N#C/C(=C\c1cccc(Br)c1)C(=O)N1CCCCC1	2.5µM*	?	23µM*	?	?
O=C(CCNC(=O)c1ccc(Cl)cc1)Nc1ccncc1	/	17	8%	/	2%
Cc1ccc(-c2nnc(OCC3CCCO3)c3ccccc23)cc1 (centres undefined)	25%	-66*	?	-2%	-5%
Cc1cccc(C)c1NC(=O)c1csc([C@H]2C[C@H](O)[C@@H](CO)O2)n1	/	8	/	/	/
Cc1cc(C2=CC(=O)C[C@H](c3ccc4c(c3)OCO4)C2)ccc1F	/	-51*	?	/	-13%
Cc1cccc(NCc2ccc(O)c3ncccc23)c1	6.3µM*	18	?	?	?
CCn1c(=O)c(CCC(=O)N2CCN(c3ccccn3)CC2)c(C)c2c(C)nn(-c3cccc(C)c3)c21	14%	10	1%	0%	21%
CC[C@H]1OC(=O)[C@H](C)C(=O)[C@H](C)[C@@H](OC2O[C@H](C)C[C@H](N(C)C)[C@@H]2O)[C@@](C)(OC)C[C@@H](C)C(=O)[C@@H](C)C2N(CCCCn3cnc(-c4cccnc4)c3)C(=O)O[C@@]21C (some centres undefined)	9%	/	25%	-11%	0%
SMILES	RORgamma inh	IL-1B inflam inh	MCF10A rerep	VP16 counter	SW480 rereplic
COc1cccc(NC(=S)N2c3ccccc3CC2C)c1 (centres undefined)	22µM*	12	1%	?	-5%
OC(CNCCc1ccc(Cl)cc1)COc1cc(Cl)ccc1Cl (centres undefined)	-18%	-18	?	-24%	-4%
CC(/C=N/Nc1nc(N2CCCCC2)nc(N2CCCCC2)n1)=C\c1ccccc1	?	1	-13%	-11%	-9%
CC(/C=N/NC(=O)c1c(Br)cnn1C)=C\c1ccccc1	16%	-52*	1%	17%	-5%
S=C(NCc1ccco1)N/N=C/c1ccncc1	16µM*	12	0%	?	-1%
Nc1cccc(Oc2cnccn2)c1	-31%	1	-3%	0%	0%
CCc1ccc2c(CN(CC)Cc3nc4ccccc4c(=O)[nH]3)cc(=O)oc2c1	8.9µM*	3	0%	?	-2%
CN(C)CCCNc1oc(-c2ccccc2Cl)nc1S(=O)(=O)c1ccccc1	/	-27	-4%	/	-21%
Cc1cc(N2CCN(C)CC2)nc2ccc(NC(=S)N3CCN(c4ccc(Cl)cc4)CC3)cc12	?	38	29µM*	?	12µM*
COC(=O)C[C@@H]1CC[C@@H](NS(=O)(=O)c2ccccc2OC)[C@@H](CO)O1	/	30	/	/	/
CC(=O)NC(=S)Nc1sc2c(c1C#N)CCCCC2	11µM*	-74*	?	8.9µM*	-7%
CC(Sc1nnc2c(n1)[nH]c1ccccc12)C(=O)N(C)C1CCCCC1 (centres undefined)	?	-56*	?	?	9%
CCCCN1CNC(=S)N(CCc2ccccc2)C1	2.8µM*	12	-15%	4.5µM*	1%
N#Cc1c(C(F)(F)F)cc(-c2cccc(Cl)c2)[nH]c1=O	?	11	16µM*	-5%	?
CC(C)N(C(=O)[C@H]1C[C@H](CC(=O)NCc2cccc(C(F)(F)F)c2)C(=O)N2CCc3c([nH]c4ccc(Cl)cc34)[C@]12C)C(C)C	/	-60*	0%	/	-22%
Cn1c(=O)c2c(ncn2C[C@@H](O)CO)n(C)c1=O	-9%[2.98 µM]	/	-2%[20.6 µM]	4%[17 µM]	0%[20.6 µM]
COc1cc(/C=C2\C(=O)ON=C2c2ccccc2)cc(OC)c1OC	-3%	-117*	?	1%	-5%
COc1ccc(-c2nc(CS(=O)CC(=O)NCCN3CCCCC3C)c(C)o2)cc1OC (centres undefined)	-7%	-11	-2%	-13%	-12%
COc1cc(/C=N/NC(=O)c2ccc(CN3C(=O)c4cccc5cccc3c45)cc2)cc(OC)c1O	10%	40	9%	-6%	-4%
CCN(CC)c1ccc(/C=N/Nc2nc3ccccc3[nH]2)c(O)c1	3.5µM*	-59*	18µM*	2.8µM*	2.1µM*
CCOC(=O)C1CCCN(S(=O)(=O)c2ccc(F)c(C(=O)Nc3ccc(F)c(F)c3)c2)C1 (centres undefined)	9%	-66*	0%	-3%	1%
CN(CC(=O)NC1CCN(Cc2ccccc2)CC1)S(=O)(=O)c1ccc(Br)s1	26%	-26	14%	-21%	-6%
Cc1ccsc1/C=N/NC(=O)c1ccc2c(c1)OCCO2	1.4µM*	-5	-1%	-89%	-79%
